Bioassay records (PubChem BioAssay)
DT40 TDP1 CPT – growth inhibition of DT40 Tdp1-/-;hTDP1 cells with camptothecin (screen for TDP1 inhibitors); chicken DT40 Tdp1-/-;hTDP1 cells + 20 nM CPT, ATP luminescence, 48 h; Potency, µM (top dose mostly 46.2 µM), without a hit: at the top dose activity change, negative = growth inhibition, most hits filed as inhibitors; 12% of 420,000 active; AID 686979; note: potency is the fitted concentration of half-maximal effect; % is set by controls: 0 for no effect and ±100 for the full control effect; nearly all actives have a fitted effect of over 55% in size
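Chicken DT40 Tdp1-/- cells stably complemented with human TDP1 were seeded at 400 cells/well in medium containing 20 nM camptothecin, exposed to pin-transferred compounds, and grown at 37 °C for at least 48 hr. Viability was read as ATP luminescence.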
TDP1 inh – TDP1 (human) enzyme inhibition; recombinant TDP1, AlphaScreen DNA substrate cleavage; AID 485290; Q9NUW8; 0.28% of 350,000 active; Potency, µM (series often up to 130 µM), for the others: at the highest dose activity change, negative = inhibition, hits mostly inhibitors; note: potency is the fitted concentration of half-maximal effect; % is set by controls: 0 for no effect and ±100 for the full control effect; nearly all actives have a fitted effect of over 40% in size
Target sequence (Q9NUW8 whole entry, looked up): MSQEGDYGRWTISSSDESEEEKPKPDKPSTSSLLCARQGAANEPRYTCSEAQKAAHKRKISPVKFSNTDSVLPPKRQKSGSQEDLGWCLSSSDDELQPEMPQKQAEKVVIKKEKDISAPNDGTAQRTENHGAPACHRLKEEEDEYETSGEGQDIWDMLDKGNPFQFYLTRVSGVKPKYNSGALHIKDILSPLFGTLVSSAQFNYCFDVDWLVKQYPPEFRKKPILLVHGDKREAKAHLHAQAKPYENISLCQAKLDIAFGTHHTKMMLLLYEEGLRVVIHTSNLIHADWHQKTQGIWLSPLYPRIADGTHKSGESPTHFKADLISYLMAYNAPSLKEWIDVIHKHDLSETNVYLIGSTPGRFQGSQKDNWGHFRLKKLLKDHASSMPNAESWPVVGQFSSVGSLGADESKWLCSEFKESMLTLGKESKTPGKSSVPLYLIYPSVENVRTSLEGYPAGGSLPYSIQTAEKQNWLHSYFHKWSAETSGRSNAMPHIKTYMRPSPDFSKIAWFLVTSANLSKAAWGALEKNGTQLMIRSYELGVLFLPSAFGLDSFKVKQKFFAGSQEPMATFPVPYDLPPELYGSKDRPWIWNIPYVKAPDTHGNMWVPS
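AlphaScreen read-out: signal falls as enzyme removes the 3' tyrosine-FITC from a 5'-biotinylated DNA oligo (15 nM, 5 min, RT). Enzyme was E. coli-made recombinant Tdp1 at 1 nM, exposed to compound for 15 min beforehand; beads 10 ug/ml, 10 min.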
DT40 TDP1 no CPT – qHTS for Inhibitors of human tyrosyl-DNA phosphodiesterase 1 (TDP1): qHTS in cells in absence of CPT. DT40 Tdp1-/- hTDP1 cells, no CPT, ATP luminescence, 48 h. Potency, µM (series often up to 46.2 µM), without a hit: top-dose activity change, negative = growth inhibition, usual class: inhibitors. 15% of 420,000 active; note: potency is the fitted concentration of half-maximal effect; % is set by controls: 0 for no effect and ±100 for the full control effect; nearly all actives have a fitted effect of over 55% in size
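Chicken DT40 Tdp1-/- cells complemented with human TDP1, screened without camptothecin (DMSO vehicle only), 400 cells/well. Compounds pin-transferred, cells incubated at 37 °C for at least 48 hr. Growth read as ATP-dependent luminescence (CellTiter-Glo, 30 min at RT).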
HepG2 tox – kills HepG2 cells in TGF-b inhibitor counter-screen. HepG2 CAGA-GFP viability, ATP luminescence, 18 h. Potency, µM (series often up to 46.1 µM), for inactives: at the top dose activity change, negative = cytotoxicity, most hits filed as cytotoxic. 0.76% of 410,000 active. AID 588856; note: potency is the fitted concentration of half-maximal effect
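HepG2 CAGA-GFP cells (1000/well, DMEM with 1% FBS) received compound, then TGF-beta at 500 pg/mL final, and were incubated 18 hours at 37 degrees C. Viability was read by CellTiter-Glo luminescence. Media-only wells were set as complete cell-killing and DMSO as no toxicity.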
IL1B secr inh – blocks inflammasome-driven IL-1 beta release | THP-1 LPS/ATP IL-1B secretion, AlphaLISA, 16 h; hits give low values | activity change, % at 57.5 µM | 4.7% of 360,000 active; in the data active = activity change below about -50%; inconclusive = mostly about -30% to -49%; note: % is set by controls: 0 for no effect and ±100 for the full control effect
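Secreted IL-1B measured by AlphaLISA bead assay after 16 h compound exposure of THP-1 cells; compounds (final up to 57.5 uM) added 1 h before LPS (250 ng/mL) and ATP (1.25 mM) stimulation; lower signal means less secretion.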
TGFb SMAD3 inh – inhibitors of TGF-b signaling. HepG2 CAGA-GFP TGF-b/SMAD3 reporter, GFP fluorescence, 18 h; TGF-beta stimulated, 500 pg/mL final. 1.2% of 410,000 active. AID 588855. Potency, µM (series often up to 46.1 µM), for inactives: top-dose activity, negative = inhibition, usual class: inhibitors; note: potency is the fitted concentration of half-maximal effect; % is set by controls: 0 for no effect and ±100 for the full control effect; nearly all actives have a fitted effect of over 65% in size
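Inhibition was scored as loss of TGF-beta-induced (500 pg/mL final, 18 hours, 37 degrees C) GFP in HEPG2 cells carrying a CAGA-GFP reporter, in DMEM with 1% FBS. Well GFP was summed per cell; Activity was normalised to unstimulated and stimulated DMSO wells, then concentration-response fitting.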
The depositor's hits bear a star; ? = inconclusive; / = no result shown; [ ] = another dose, or the depositor's remark. Only some compounds are listed: those with a hit (about 18% of all), similar ones and a draw of the others. Unless noted, calls come from the whole dose curve; as a rule, active = well fitted curve in the direction sought with a large enough effect; inconclusive = small, poorly fitted or top-dose-only effect, or another doubt; inactive = no such curve, though single readings can be large; an effect the other way counts as inactive or inconclusive.

SMILES	DT40 TDP1 CPT	TDP1 inh	DT40 TDP1 no CPT	HepG2 tox	IL1B secr inh	TGFb SMAD3 inh
COc1ccc(CC(=O)Nc2nc3ccccc3[nH]2)cc1	?	3%	?	4%	-4	18%
OC(c1cccc(F)c1)c1ncc(-c2ccc(Oc3ccccc3)cc2)[nH]1 (stereo unspecified)	?	/	?	-74%	-23	?
CCCOC(=O)CSc1nnc2ccc3ccccc3n12	-1%	2%	-9%	-7%	/	-12%
COC(=O)Nc1c(-c2ccccc2)nc2ccccn12	1%	-5%	0%	-1%	5	-2%
COc1ccc(CCNC(=O)CSc2ncc(C(=O)Nc3ccccc3)c(=O)n2C)cc1	?	-13%	?	-18%	24	17%
CCOCCOC(=O)COc1ccc2c(-c3ccccc3)cc(=O)oc2c1	-7%	-2%	-17%	7%	26	8%
Cc1ccccc1NNC(N)=S	21µM*	-9%	23µM*	17%	?	-7%
CCC1(c2ccccc2)NC(=O)N(CC(=O)Nc2cc(S(=O)(=O)N3CCCCC3)ccc2N(C)C)C1=O (stereo unspecified)	?	1%	21µM*	1%	-30	-6%
CCN(CC)C(=O)C1=C(C)N(Cc2ccc(OC)cc2)C(=O)C(CC(=O)NCc2cccc3ccccc23)C1 (stereo unspecified)	?	/	23µM*	-16%	-3	2%
Brc1ccc(-c2nnc3sc(CN4CCCCC4)cn23)cc1	-9%	5%	-25%	-9%	/	-12%
CC(C)=NOC[C@@H](O)[C@@H]1O[C@@H]2OC(C)(C)O[C@@H]2[C@H]1O	/	4%[21 µM]	/	/	/	/
O=C1OCCC1Sc1nnc2c(n1)[nH]c1ccccc12 (stereo unspecified)	12%	/	-3%	/	/	/
c1cnn2c(-c3ccc4c(c3)CCO4)cnc2c1	10µM*	/	9.2µM*	-35%	-1	-8%
CCOC(=O)C1CCCN(C(=O)c2cccc(C(F)(F)F)c2)CC1 (stereo unspecified)	5%	/	-28%	1%	30	-5%
CC(=O)c1ccc(S(=O)(=O)N2CCc3ccccc3C2)cc1	0%	/	?	-2%	-10	6%
COc1ccc(-c2noc(N3CCN(c4ccc(Cl)cc4)CC3)n2)cc1OC	-10%	2%	7%	4%	/	-3%
CC(=O)Nc1cccc(NC(=O)CSc2nc(=O)n(CCN3CCOCC3)c3c2CCCC3)c1	-18%	4%	-6%	-6%	0	14%
COCc1c(C(=O)OCC(=O)NCc2ccco2)oc2ccccc12	-3%	-6%	-26%	-3%	14	3%
COc1ccc(N2C(=NC(=O)CCC3CCCC3)SC3CS(=O)(=O)CC32)cc1 (stereo unspecified)	-11%	0%	-18%	-31%	0	-19%
CCOC(=O)C1=C(CN2CCN(c3ccc(OC)cc3)CC2)NC(=O)NC1c1ccc(Cl)cc1 (stereo unspecified)	21µM*	12%	15µM*	-17%	/	?
Cn1c(SCc2ccc(F)cc2Cl)nc2ccccc2c1=O	?	-3%	15µM*	-37%	45	-5%
CCn1c(CNc2ccc(Cl)cc2)nnc1SCc1ccccc1	?	8%	?	-20%	-76*	-3%
CCCCCCCCN1C(=O)[C@H](CC(=O)NCCCN2CCCC2=O)C[C@@]2(C(=O)OC)CCCCC=C12	?	/	?	/	-16	/
CC(=O)Nc1ccc(-c2ccnc3c2CC(C(=O)Nc2ccc4c(c2)OCO4)O3)cc1 (stereo unspecified)	6.5µM*	/	8.2µM*	-2%	-24	8%
c1ccc(Nc2nc(-c3ccccc3)c(-c3ccccc3)s2)cc1	28µM*	/	?	/	/	/
SMILES	DT40 TDP1 CPT	TDP1 inh	DT40 TDP1 no CPT	HepG2 tox	IL1B secr inh	TGFb SMAD3 inh
CC(C)OCCCNC(=O)c1ccc(CSc2nc3cccnc3n2Cc2ccccc2)cc1	?	8%	23µM*	-28%	/	?
COC(=O)c1ccccc1SC(CC(=O)c1ccccc1)c1ccc(F)cc1 (stereo unspecified)	18µM*	?	23µM*	-19%	?	?
NCCCN(Cc1ccc(Cl)cc1)c1ccc(Br)cn1	10µM*	/	7.9µM*	/	/	/
COc1ccccc1N1CCN(C(=O)c2cc(S(=O)(=O)N3CCCCC3)ccc2C)CC1	?	2%	?	-3%	22	16%
Cc1sc2ncnc(N3CCC(C(=O)NNC(=O)c4ccc(Cl)cc4)CC3)c2c1C	16µM*	-15%	15µM*	-18%	-81*	-27%
CC(=O)c1cccc(NC(=O)C2CCCN(C(=O)c3cnn(-c4ccccc4)c3-n3cccc3)C2)c1 (stereo unspecified)	?	8%	?	-28%	/	-25%
COc1cc(CC(=O)OCC(=O)N2C(C)CCCC2C)cc(OC)c1OC (stereo unspecified)	?	/	-18%	3%	6	4%
Cc1ccc2oc(=O)n(Cc3ccccc3)c2c1	-21%	-3%	-30%	-1%	43	1%
Cc1ccc(C)c(N2CCN(C(=O)c3ccc(CS(=O)Cc4cccc(Cl)c4)o3)CC2)c1 (stereo unspecified)	?	5%	-14%	-9%	-75*	?
COc1ccc(NC(=O)c2cc(-c3ccc(F)cc3OC(C)C)n[nH]2)cn1	?	/	23µM*	-12%	39	-2%
CCc1cccc(CC)c1NC(=O)Cn1nnc2sc3c(c2c1=O)CCCC3	?	-1%	8.2µM*	1%	/	1%
CC(C)(C)C(=O)Nc1cc2c3c(c1)CCC(=O)N3CCC2	8%	4%	-1%	-6%	11	17%
Fc1ccccc1-c1ccc(-c2nc3ccc(Cl)cn3c2Nc2ccc(Cl)cc2)o1	4.5µM*	7%	3.5µM*	/	/	/
CCOC(=O)c1ccc(NC(=O)CCn2c(=O)c3cccn3c3cccnc32)cc1	21µM*	0%	?	-26%	/	0%
CCOc1ccc(NC(=O)N2CC3CCCN3c3ccccc32)cc1 (stereo unspecified)	?	13%	?	-18%	/	-18%
Cc1cccc(C(=O)NC2CC3CCCC(C2)N3S(=O)(=O)c2ccccc2)c1 (stereo unspecified)	13µM*	5%	18µM*	-24%	-56*	-14%
